31 molecules from PubChem BioAssay (Tox21) can be followed below.

Assay [1] addresses Estrogen receptor beta (Homo sapiens) (UniProt Q92731). Kind of assay: qHTS assay to identify small molecule agonists of the estrogen receptor beta (ER-beta) signaling pathway (AID 1259377; active = well fitted activation curve with a large enough effect in the signal ratio in the repeat runs, not every such curve was filed as active; the % refers to the signal ratio). The procedure, abridged:
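Ratiometric beta-lactamase FRET read-out came after 2 h substrate loading at room temperature. It followed 16 h compound treatment at 37C of GripTite HEK293T cells carrying a UAS-bla reporter, plated in 2% charcoal-stripped FBS medium.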
For orientation: In qHTS, concentration-response curves come from the screen itself.

The target is the same in assay [2]. The assay is described as follows: qHTS assay to identify small molecule antagonists of the estrogen receptor beta (ER-beta) signaling pathway (AID 1259378; active = well fitted inhibition curve with a large enough effect in the signal ratio in the repeat runs, not every such curve was filed as active; the % refers to the signal ratio; note: potency is the fitted concentration of half-maximal effect). The procedure, abridged: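 ER-beta-UAS-bla HEK293T (GripTite) cells in 2% charcoal-stripped FBS medium were preincubated 6 hr at 37C, dosed with compound, then stimulated with 1 nM E2 (final) for 16 hr; beta-lactamase reporter read by B/G FRET fluorescence after 2 hr substrate loading.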

The nature of assay [3]: qHTS assay to identify small molecule agonists of the androgen receptor (AR) signaling pathway in the presence of an antagonist - cell viability counter screen (AID 1259379). Note: nearly all actives have a fitted effect of over 25% in size. Note: potency is the fitted concentration of half-maximal effect. The gist of the method: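 Viability counter screen: CellTiter-Fluor fluorescence, measured in the same wells as the luciferase read-out. MDA-kb2 cells, 3,000/well, with nilutamide at 3.0uM final and compounds at 15 concentrations, 16 hr at 37C, 0% CO2.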

Assay [4] is described as follows: qHTS assay to identify small molecule agonists or antagonists of the thyroid stimulating hormone receptor (TSHR) signaling pathway - wild type cell line counter screen (AID 1259384; calls by dose curve). The procedure, abridged: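 Wild-type HEK293 cells were plated 18 h at 37 C/5% CO2, pin-dosed with compound plus Ro20-1724 medium, held 30 min at room temperature, then given cAMP-d2 and anti-cAMP-cryptate; fluorescence was read after 1 h. Fifteen concentrations, triplicate.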

Assay [5] can be described thus: qHTS assay to identify small molecule agonists of the estrogen receptor alpha (ER-alpha) signaling pathway in the presence of an antagonist - cell viability counter screen (AID 1259386). Note: nearly all actives have a fitted effect of over 30% in size. Note: potency is the fitted concentration of half-maximal effect. The gist of the method: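 Read-out: CellTiter-Fluor fluorescence after 1hr reagent incubation, measured in the same wells as the luciferase readout. VM7Luc4E2 cells were exposed to 15 compound concentrations with 10.0nM ICI-182,780 for 22hr at 37C.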

Assay [6] can be described thus: qHTS assay to identify small molecule agonists of the estrogen receptor beta (ER-beta) signaling pathway - cell viability counter screen (AID 1259380). Note: nearly all actives have a fitted effect of over 30% in size. Note: potency is the fitted concentration of half-maximal effect. The gist of the method: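 Luminescence read-out (CellTiter-Glo, 30 min, room temp) taken in the same wells as the beta-lactamase reporter assay; ER-beta-UAS-bla HEK293T cells exposed to DMSO-dissolved compounds for 16 hr at 37C in 2% charcoal-stripped FBS medium.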

Assay [7] is described as follows: qHTS assay to identify small molecule antagonists of the estrogen receptor beta (ER-beta) signaling pathway - cell viability counter screen (AID 1259382). Note: series mostly up to about 92 µM; nearly all actives have a fitted effect of over 55% in size. The gist of the method: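 Luminescent ATP read-out (CellTiter-Glo, 30 min, RT) taken in the same wells as the bla reporter assay. HEK293T ER-beta-UAS-bla cells in 2% charcoal-stripped FBS were exposed to compounds with 1nM E2 for 16 hr at 37C.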

For assay [8], the target named is Androgen receptor (Homo sapiens) (UniProt P10275). The assay is described as follows: qHTS assay to identify small molecule agonists of the androgen receptor (AR) signaling pathway in the presence of an antagonist (AID 1259381; calls by dose curve; note: nearly all actives have a fitted effect of over 15% in size). The procedure, abridged:
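Luciferase read-out (ONE-Glo, 30min room temperature) in MDA-kb2 MMTV-reporter cells; agonist mode run in presence of AR antagonist nilutamide, 3.0uM final. Compounds tested as 15-point series, 16hr exposure at 37C, 0% CO2.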

In assay [9] the target is Estrogen receptor (Homo sapiens) (UniProt P03372). The assay is described as follows: qHTS assay to identify small molecule agonists of the estrogen receptor alpha (ER-alpha) signaling pathway in the presence of an antagonist (AID 1259383; calls by dose curve; note: top concentration of the series differs between compounds; nearly all actives have a fitted effect of over 15% in size). The gist of the method:
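Luciferase luminescence (ONE-Glo, 30min at room temperature) measured in VM7Luc4E2 cells after 22hr compound exposure at 15 concentrations, with 10.0nM ICI-182,780 final present; cells express endogenous ER-alpha and carry four EREs upstream of luciferase.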

In assay [10] the target is Thyrotropin receptor (Homo sapiens) (UniProt P16473). Kind of assay: qHTS assay to identify small molecule antagonists of the thyroid stimulating hormone receptor (TSHR) signaling pathway (AID 1259385; calls by dose curve; note: nearly all actives have a fitted effect of over 20% in size; note: potency is the fitted concentration of half-maximal effect). The gist of the method: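 TSHR-HEK293 cells were plated and held 18 h at 37C/5% CO2, then given compound plus Ro20-1724 and stimulated with TSH at 1.5 ng/mL final. After 30 min at room temperature, cAMP was detected with cAMP-d2/anti-cAMP-cryptate (1 h) by fluorescence.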

Values joined by “and” are separate entries in the source; they are usually repeats but may differ in a detail not shown here. Identical values can stand only once. Results filed as inconclusive are left out. Active and inactive are the calls of the source. Unless noted, calls come from the whole dose curve; as a rule, active = well fitted curve in the direction sought with a large enough effect in the repeat runs; inconclusive = weak or mixed curves; inactive = no such curve, though single readings can be large; an effect the other way counts as inactive or inconclusive.

Thyrotropin receptor (Homo sapiens), sequence (P16473 whole entry, looked up): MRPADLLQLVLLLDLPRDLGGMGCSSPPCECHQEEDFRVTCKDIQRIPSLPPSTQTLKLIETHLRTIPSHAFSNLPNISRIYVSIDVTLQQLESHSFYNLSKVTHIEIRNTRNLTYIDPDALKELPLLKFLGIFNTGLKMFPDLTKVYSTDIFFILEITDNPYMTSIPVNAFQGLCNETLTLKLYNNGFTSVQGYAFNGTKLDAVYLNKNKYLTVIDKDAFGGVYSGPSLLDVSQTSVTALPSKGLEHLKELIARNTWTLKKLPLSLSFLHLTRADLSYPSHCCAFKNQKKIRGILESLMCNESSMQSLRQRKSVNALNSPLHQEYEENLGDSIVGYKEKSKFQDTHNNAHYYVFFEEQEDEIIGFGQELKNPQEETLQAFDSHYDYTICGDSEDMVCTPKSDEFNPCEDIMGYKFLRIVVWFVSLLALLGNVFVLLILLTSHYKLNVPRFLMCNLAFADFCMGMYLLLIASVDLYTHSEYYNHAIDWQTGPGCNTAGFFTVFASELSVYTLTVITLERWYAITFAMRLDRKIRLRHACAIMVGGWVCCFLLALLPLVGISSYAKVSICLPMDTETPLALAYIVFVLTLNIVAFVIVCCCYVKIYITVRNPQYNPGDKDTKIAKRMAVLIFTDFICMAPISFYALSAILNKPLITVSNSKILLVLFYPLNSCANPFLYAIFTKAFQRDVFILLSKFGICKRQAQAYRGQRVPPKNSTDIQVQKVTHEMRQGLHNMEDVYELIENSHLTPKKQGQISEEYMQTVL
Estrogen receptor beta (Homo sapiens), sequence (Q92731 whole entry, looked up): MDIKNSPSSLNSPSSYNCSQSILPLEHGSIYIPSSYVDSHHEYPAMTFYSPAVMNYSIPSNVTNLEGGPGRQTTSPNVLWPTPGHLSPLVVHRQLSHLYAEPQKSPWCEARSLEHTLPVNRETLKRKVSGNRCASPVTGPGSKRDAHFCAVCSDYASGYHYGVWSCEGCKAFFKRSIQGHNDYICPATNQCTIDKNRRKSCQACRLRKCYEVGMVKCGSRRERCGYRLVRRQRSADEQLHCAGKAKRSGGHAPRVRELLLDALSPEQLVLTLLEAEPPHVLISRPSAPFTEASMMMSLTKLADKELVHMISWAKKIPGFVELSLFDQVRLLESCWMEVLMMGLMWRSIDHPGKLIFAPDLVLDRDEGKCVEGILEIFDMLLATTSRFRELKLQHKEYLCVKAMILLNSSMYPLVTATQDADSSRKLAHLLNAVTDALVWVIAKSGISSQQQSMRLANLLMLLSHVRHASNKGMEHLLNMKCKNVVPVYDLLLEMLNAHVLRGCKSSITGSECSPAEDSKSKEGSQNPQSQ
Estrogen receptor (Homo sapiens), sequence (P03372 whole entry, looked up): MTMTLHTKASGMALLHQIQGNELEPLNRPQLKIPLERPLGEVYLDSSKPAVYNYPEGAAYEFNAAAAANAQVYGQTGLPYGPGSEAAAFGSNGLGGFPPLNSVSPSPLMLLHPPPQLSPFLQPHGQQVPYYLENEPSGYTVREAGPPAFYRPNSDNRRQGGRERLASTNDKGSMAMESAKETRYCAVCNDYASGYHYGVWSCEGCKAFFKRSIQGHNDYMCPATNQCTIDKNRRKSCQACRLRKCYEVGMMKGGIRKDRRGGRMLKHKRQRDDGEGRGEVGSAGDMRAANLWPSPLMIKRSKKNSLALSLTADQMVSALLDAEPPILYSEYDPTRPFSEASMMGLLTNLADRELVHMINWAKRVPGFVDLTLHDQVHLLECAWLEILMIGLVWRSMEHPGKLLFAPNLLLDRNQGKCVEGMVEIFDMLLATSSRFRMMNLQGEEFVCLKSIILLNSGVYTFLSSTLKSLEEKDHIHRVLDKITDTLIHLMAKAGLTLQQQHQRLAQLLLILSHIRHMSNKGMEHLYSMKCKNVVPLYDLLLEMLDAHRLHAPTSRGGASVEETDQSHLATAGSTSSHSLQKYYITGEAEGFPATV
Androgen receptor (Homo sapiens), sequence (P10275 whole entry, looked up): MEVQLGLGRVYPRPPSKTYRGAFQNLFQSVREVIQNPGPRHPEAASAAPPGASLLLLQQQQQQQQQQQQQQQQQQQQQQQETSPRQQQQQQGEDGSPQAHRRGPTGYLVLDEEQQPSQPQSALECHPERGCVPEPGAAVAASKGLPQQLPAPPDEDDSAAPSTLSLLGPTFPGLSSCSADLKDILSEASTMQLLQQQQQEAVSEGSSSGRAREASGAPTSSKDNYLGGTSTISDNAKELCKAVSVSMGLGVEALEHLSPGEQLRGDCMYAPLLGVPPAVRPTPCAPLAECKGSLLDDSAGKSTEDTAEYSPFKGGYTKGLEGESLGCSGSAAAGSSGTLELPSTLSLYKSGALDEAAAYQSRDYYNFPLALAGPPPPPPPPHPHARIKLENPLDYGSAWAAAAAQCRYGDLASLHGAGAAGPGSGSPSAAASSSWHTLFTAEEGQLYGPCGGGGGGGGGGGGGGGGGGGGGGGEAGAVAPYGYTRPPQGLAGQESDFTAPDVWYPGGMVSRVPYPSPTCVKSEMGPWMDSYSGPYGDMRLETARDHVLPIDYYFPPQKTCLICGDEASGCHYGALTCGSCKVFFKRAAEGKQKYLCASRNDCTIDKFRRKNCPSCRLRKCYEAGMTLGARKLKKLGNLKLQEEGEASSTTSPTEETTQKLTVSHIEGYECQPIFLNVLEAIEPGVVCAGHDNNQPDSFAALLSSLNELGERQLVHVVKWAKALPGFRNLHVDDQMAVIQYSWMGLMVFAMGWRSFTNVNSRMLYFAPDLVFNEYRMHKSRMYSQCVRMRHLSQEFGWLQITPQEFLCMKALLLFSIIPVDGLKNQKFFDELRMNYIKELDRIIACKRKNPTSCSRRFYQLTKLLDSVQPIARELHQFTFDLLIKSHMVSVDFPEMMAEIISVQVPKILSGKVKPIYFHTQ

`O=C(O)c1ccccc1C(=O)Nc1cccc2ccccc12`: the Potency result in [1], in [2], in assay [3] and in [5] was “inactive” in each case. Further, the call in assay [4] was inactive.
Take `O=C1CN=C(c2ccccc2)c2cc(Cl)ccc2N1CC1CC1`: the Potency entry in [1], in assay [3], in [6], in assay [7] and in [5] was “inactive” throughout. Besides, in assay [2], the Potency was 28.7 µM (active).
On to `Nc1ccc([N+](=O)[O-])cc1[N+](=O)[O-]`, for which the Potency entry in assay [1], in assay [2], in assay [6], in assay [8], in assay [7] and in [9] was “inactive” each time. The Potency entry in assay [10] is “inactive”. Also, in [4], the molecule was classed as inactive. In [5], the Potency was 53.1 µM (active).
For `COC(=O)C(Cl)C(=O)OC`, the Potency result in [1], in assay [2], in assay [6], in [7], in assay [9] and in [10] was “inactive” in each case. The Potency result in assay [5] was “inactive”. Further, in assay [4], the outcome was inactive.
With `O=[N+]([O-])C(Br)(CO)CO`, the Potency result in assay [1], in [2], in [3], in assay [8], in [7] and in assay [9] was “inactive” throughout. Further, the Potency entry in [10] and in assay [5] was “inactive” each time. The result in assay [4] was inactive.
Take `C=CCOC(C)=O`: the Potency result in assay [1], in assay [3], in [6], in assay [8], in assay [7] and in [9] was “inactive” in each case. The Potency entry in assay [10] and in [5] was “inactive” in each case. Moreover, the outcome in assay [4] was inactive.
`O=C1C(Cl)C(CCl)CN1c1cccc(C(F)(F)F)c1` (stereo unspecified): the Potency result in assay [1], in assay [2], in assay [3], in [8], in assay [7] and in [5] was “inactive” in each case. Also, in assay [4], the molecule was called inactive.
`O=C(N[C@H](c1ccccc1)[C@@H]1CN2CCC1CC2)c1c(Cl)ccc(C(F)(F)F)c1Cl`: the Potency result in [1] and in assay [5] was “inactive” throughout. The Potency in [2] was 39.2 µM (active). The molecule was classed as inactive in assay [4].
On to `ClCc1ccccc1`, for which the Potency result in assay [1], in assay [2], in assay [3], in [7], in assay [9] and in assay [10] was “inactive” each time. For the same molecule, the Potency entry in [5] was “inactive”. Besides, in assay [4], the molecule was called inactive.
`CC(C)(CCl)C(=O)Cl`: the Potency entry in assay [1], in assay [2], in assay [3], in [6], in [7] and in [10] was “inactive” each time. In addition, the Potency entry in [5] was “inactive”. Moreover, the molecule was called inactive in assay [4].
As to `CCOP(O)OCC`, the Potency result in [1], in assay [2], in assay [3], in assay [6], in [7] and in assay [10] was “inactive” each time. Also, the Potency result in assay [5] is “inactive”. In [4], the molecule was classed as inactive.
For the molecule `C=CC(=O)OC`, the Potency result in assay [1], in assay [2], in [3], in assay [6], in assay [7] and in assay [5] was “inactive” in each case. Besides, the call in assay [4] was inactive.
`O=C(NCc1cccnc1)Nc1ccc([N+](=O)[O-])cc1`: the Potency result in assay [1], in assay [2], in assay [3], in assay [7], in [9] and in assay [10] was “inactive” each time. For the same molecule, the Potency entry in assay [5] is “inactive”. In addition, the molecule was called inactive in assay [4].
For `O=C=Nc1ccc(Cl)cc1`, the Potency entry in assay [1], in [2], in assay [3], in assay [9] and in assay [5] was “inactive” in each case. Further, in assay [6], the Potency is 2.43 µM (active).
On to `O=C(Nc1ccccc1)Nc1cnns1`, for which the Potency entry in [1], in [3], in [7], in assay [9], in assay [10] and in assay [5] was “inactive” each time. The result in [4] was inactive.
For `CCCN(CCC)c1c([N+](=O)[O-])cc(S(C)(=O)=O)cc1[N+](=O)[O-]`, the Potency result in assay [1], in [3], in assay [6], in assay [7], in assay [9] and in assay [5] was “inactive” throughout.
`ClCc1cccc(Cl)c1`: the Potency entry in assay [2], in assay [3], in assay [6], in assay [8], in assay [7] and in [9] was “inactive” throughout. The Potency result in assay [10] and in assay [5] was “inactive” in each case. Further, the outcome in assay [4] was inactive.
Consider `O=[N+]([O-])c1ccc(F)c([N+](=O)[O-])c1`, for which the Potency result in [1], in [6], in [7], in assay [9] and in [10] was “inactive” in each case. In addition, the values for the Potency in assay [3] and in [5] were 27.6 µM (active) and 30.9 µM (active), respectively.
With `COC1=CC(=O)O[C@@H](CCc2ccccc2)C1`, the Potency entry in assay [2], in [3], in assay [6], in [8], in assay [7] and in assay [5] was “inactive” each time. In addition, the call in [4] was inactive.
As for `CCOP(=S)(OCC)Oc1nc(Cl)c(Cl)cc1Cl`, the Potency entry in [2], in assay [3], in [8], in [7], in [9] and in [5] was “inactive” in each case. Also, the Potency in [6] was 38.6 µM (active); in assay [10], 27.4 µM (active) and 54.5 µM (active). Besides, the outcome in [4] was inactive.
As to `Brc1ccccc1`, the Potency result in [2], in [3], in assay [6], in assay [8], in assay [7] and in assay [9] was “inactive” each time. Also, the Potency result in [10] and in [5] was “inactive” each time. The result in [4] was inactive.
As for `CN1[C@@H]2CC[C@H]1CC(OC(=O)c1cc(Cl)cc(Cl)c1)C2` (stereo partly specified), the Potency result in assay [2], in [3], in assay [7], in assay [9] and in [5] was “inactive” in each case. For the same molecule, the Potency in assay [6] and in assay [10] was 26.6 µM (active) each time. The call in assay [4] was inactive.
Turning to `CC(=O)[C@H]1CC[C@H]2[C@@H]3CC[C@H]4C[C@](C)(O)CC[C@]4(C)[C@H]3CC[C@]12C`, the Potency in assay [2] was 2.11 µM (active). Besides, the Potency result in assay [3], in assay [6], in assay [7], in assay [9], in assay [10] and in assay [5] was “inactive” throughout. In assay [4], the outcome was inactive.
As to `CC(C)=CCOc1c2occc2cc2ccc(=O)oc12`, the Potency result in [2], in assay [3], in [6], in assay [8], in assay [7] and in assay [9] was “inactive” throughout. Further, the Potency result in assay [5] is “inactive”. The result in [4] was inactive.
In the case of `CC(C)(Cl)[N+](=O)[O-]`, the Potency entry in [1], in assay [3], in assay [6], in [7], in assay [10] and in assay [5] was “inactive” throughout. Moreover, the call in [4] was inactive.
With `CCCN(CC1CC1)c1c([N+](=O)[O-])cc(C(F)(F)F)cc1[N+](=O)[O-]`, the Potency result in assay [2], in [3], in assay [6], in assay [7], in assay [9] and in [10] was “inactive” in each case. The Potency entry in assay [5] was “inactive”. For the same molecule, in assay [4], the outcome was inactive.
Turning to `Nc1ccc(N=Nc2ccc(-c3ccc(N=Nc4c(S(=O)(=O)O)cc5cc(S(=O)(=O)O)c(N=Nc6ccccc6)c(O)c5c4N)cc3)cc2)c(N)c1`, the Potency entry in assay [1], in assay [7] and in assay [9] was “inactive” throughout. The Potency was 17.6 µM (active) in assay [3] and 15.7 µM (active) in [5].
For the molecule `COP(=S)(OC)Oc1cc(Cl)c(I)cc1Cl`, the Potency entry in assay [1], in assay [3], in assay [8], in assay [7] and in assay [5] was “inactive” throughout. Besides, in assay [4], the molecule was called inactive.
Take `O=C(NC(=O)c1c(F)cccc1F)Nc1ccc(OC(F)(F)C(F)OC(F)(F)F)c(Cl)c1` (stereo unspecified): the Potency result in assay [2], in assay [3], in [6], in assay [7], in assay [9] and in [10] was “inactive” throughout. In addition, the Potency entry in assay [5] was “inactive”. The molecule was called inactive in assay [4].
Take `CC(=O)c1cc2c(cc1C)C(C)(C)C(C)CC2(C)C` (stereo unspecified): the Potency entry in assay [1], in assay [3], in assay [7] and in [5] was “inactive” each time. In assay [6], the Potency was 61.1 µM (active). In assay [4], the outcome was inactive.
On to `CN1C(=O)C(O)N=C(c2ccccc2)c2cc(Cl)ccc21` (stereo unspecified), for which the Potency result in assay [1], in assay [3], in assay [6], in assay [7], in assay [9] and in assay [5] was “inactive” in each case.
